Several values for one entry are separate records, joined by “and”; a condition that tells them apart may be missing. Equal entries are not always repeated. Inconclusive results are not listed. Values without a mark were called inactive. The rule behind the calls is not given here.

A short description of the assay: dose response, DH231 delta cqsS, luminescence, dry powder (AID 651808). As to conditions: V. cholerae DH231 delta cqsS, luxCDABE luminescence, 6 h; at 80 µM; test 2; hits give high values.
Regarding `O=C(NCc1ccc(-c2ccccc2)cc1)C1CCCC1`, the max activity (light induction) is -17%. Then `O=C(Cc1ccc(-c2ccccc2)cc1)NC1CCC1`, with -12.2%; and `O=C(Cc1ccccc1F)NC1CCCC1`, with 0.357%. Then `CS(=O)(=O)c1ccc(CC(=O)NC2CCCC2)cc1`, with -47.4%; and `COc1ccc(CC(=O)NC2CCCC2)cc1`, with -4.11%.

For `O=C(Cc1ccc(-c2ccccc2)cc1)NC1CCCC1`, the max activity (light induction) was -13.9% and -5.11%. Under `CCC(C)NC(=O)Cc1ccc(-c2ccccc2)cc1` (centres undefined) stands -31.1%. Under `CCCn1nnnc1NCc1ccc(C(C)C)cc1` stands -51.3%; under `O=C(Cc1ccc(-c2ccccc2)cc1)NC1CCCCC1`, -14.6%. Under `CCn1nnnc1NCc1ccc(N2CCCC2)cc1` stands -52.6%.

As for `CC(C)c1ccc(CNc2nnnn2C)cc1`, the max activity (light induction) is -24.7%. `O=C(Cc1ccccc1C(F)(F)F)NC1CCCC1`: the max activity (light induction) is -7.17%. Under `O=C(Cc1ccccc1OC(F)(F)F)NC1CCCC1` stands -14.6%; under `CCCn1nnnc1NCc1ccccc1Cl`, -58.8%.

`O=C(Cc1ccc(-c2ccccc2)cc1)NC1CCOCC1`: the max activity (light induction) was -9.06%. As for `O=C(Cc1cccc(F)c1)NC1CCCC1`, the max activity (light induction) is -4.2%. Regarding `O=C(Cc1ccccc1Cl)NC1CCCC1`, the max activity (light induction) is -18.1%.

As to `CC(C)NC(=O)Cc1ccc(-c2ccccc2)cc1`, the max activity (light induction) is -26.8%.

Turning to `CCn1nnnc1NCc1ccc(C(C)C)cc1`, the max activity (light induction) was -41.8% and -46.4%.
